Screening results from PubChem.
The list is not random: actives were taken first. Their share in the collection is about 2.9%.
FBA Mtb inh – Mtb FBA enzyme inhibitors, primary screen, biochemical, fluorescence, strain H37Rv; inhibition, % at 1 µM; purified M. tuberculosis FBA, fluorescence read-out; 360,000 compounds, 2.3% hits; in the data active means inhibition above about 27%;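 further: 0% = vehicle and 100% = reference inhibitor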
Target sequence (P9WQA3 whole entry, looked up): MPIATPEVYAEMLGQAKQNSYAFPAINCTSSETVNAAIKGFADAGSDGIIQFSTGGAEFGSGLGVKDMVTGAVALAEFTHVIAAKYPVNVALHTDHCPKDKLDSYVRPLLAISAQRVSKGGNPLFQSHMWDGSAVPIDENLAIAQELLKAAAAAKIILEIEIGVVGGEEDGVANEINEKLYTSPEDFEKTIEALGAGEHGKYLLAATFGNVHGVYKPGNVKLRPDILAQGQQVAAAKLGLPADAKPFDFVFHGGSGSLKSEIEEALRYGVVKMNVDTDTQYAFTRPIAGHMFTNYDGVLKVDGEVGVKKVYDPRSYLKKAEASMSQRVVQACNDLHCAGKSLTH
GDH-TPI counter – GDH-TPI coupling enzyme inhibitors, primary screen, artefact control for M. tuberculosis FBA inhibitor project, biochemical, absorbance, full deck | AID 588335, 2011 | 360,000 compounds, 1.2% hits | GDH-TPI coupled enzyme counterscreen, NADH absorbance | inhibition, % at 4.8 µM; in the data active means inhibition above about 30%;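 further: 0% = DMSO wells and 100% = wells lacking the enzyme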
Mtb hypoxia inh – PubChem AID 1159583 | M. tuberculosis hypoxia-regulated fluorescent reporter, fluorescence | fluorescence inhibition, % (concentration not given with the values) | 300,000 compounds, 0.1% hits; in the data active means fluorescence inhibition mostly above about 23%, no sharp cut-off; inactive means mostly below about 17%
FadD28 binding – inhibitors of FadD28 bisubstrate probe binding, primary screen, biochemical, fluorescence polarization, single point; Mycobacterium tuberculosis FadD28 fatty-acid-AMP ligase; inhibition, % at 12.5 µM; 360,000 compounds, 0.22% hits; in the data active means inhibition above about 8.5%, passing the limit was not always enough
Mtb BioA inh – M. tuberculosis BioA enzyme inhibitors, primary screen, biochemical, plate reader, single point, HTS | 360,000 compounds, 0.096% hits | purified M. tuberculosis BioA enzyme | inhibition, % at 9.99 µM; in the data active means inhibition above about 40%
* marks the source's active call; other numbers are inactive results; / = no result shown; + = active, no number.

SMILES | FBA Mtb inh | GDH-TPI counter | Mtb hypoxia inh | FadD28 binding | Mtb BioA inh
C[C@H](CO)N1C[C@H](C)[C@H](CN(C)S(=O)(=O)c2cccs2)Oc2ccc(NC(=O)CCCCCC(=O)Nc3ccccc3N)cc2CC1=O | / | / | / | / | -2
O=C(NN1C(=O)c2ccccc2NC1c1ccco1)c1ccc(Br)cc1 (stereo not drawn) | 0 | -2 | 0 | -1 | 1
CCC(C)NC(=O)CCC(=O)OC1O[C@H]2OC3(C)CC[C@H]4[C@H](C)CCC(C1C)C24OO3 (stereo partly drawn) | -1 | -11 | 74* | -3 | 1
COc1ccc(S(=O)(=O)Nc2ccc3c(c2)C(=O)N([C@H](C)CO)C[C@H](C)[C@@H](CN(C)C(=O)NC(C)C)OCCCC[C@@H](C)O3)cc1 | / | / | / | / | -2
COCC#Cc1ccc2c(c1)O[C@@H](CN(C)C(=O)C1CC1)[C@H](C)CN([C@H](C)CO)S2(=O)=O | / | / | / | / | -1
O=C(N/N=C/C=C/c1ccc([N+](=O)[O-])cc1)c1cccs1 | -2 | 24 | / | -3 | -3
O=C(CCc1ccccc1)Nc1ccc(N2CCOCC2)cc1 | 3 | 9 | 3 | 1 | 0
O=C(CC(=O)c1ccccc1)CS(=O)(=O)c1ccccc1 | -4 | 41* | 17 | -4 | 0
Cc1ccc(C2C(C#N)=C3N=C(N)c4ccccc4N3C3=C2C(=O)CCC3)cc1 (stereo not drawn) | -3 | 31* | -7 | 0 | -3
COc1ccc2[nH]c(C(=O)N/N=C/c3ccc(OC)c(O)c3)cc2c1 | 0 | 49* | / | -2 | /
COc1ccc(C=NNc2ccc(S(=O)(=O)Nc3ccccc3C(=O)O)cc2[N+](=O)[O-])c(OC)c1 | -5 | 18 | 16 | 32* | 17
O=C(Nc1nc2ccccc2[nH]1)c1ccc(S(=O)(=O)N2CCOCC2)cc1 | 4 | 39* | -1 | -1 | /
C[C@H]1CN([C@@H](C)CO)C(=O)c2cccc(NC(=O)c3cnccn3)c2O[C@@H]1CN(C)S(C)(=O)=O | / | / | / | / | -2
COc1ccc(-c2cc(C(=O)NCCc3ccc(S(N)(=O)=O)cc3)c3ccccc3n2)cc1 | 67* | 13 | 10 | -5 | /
O=C(COc1ccc2c3c(c(=O)oc2c1)CCC3)NC(Cc1ccc(Cl)cc1)C(=O)O (stereo not drawn) | 21 | 12 | / | -5 | 1
NC(=S)N/N=C1\CC(c2ccc3c(c2)OCCCO3)Oc2ccc(F)cc21 (stereo not drawn) | 0 | 45* | / | -6 | 0
CCCn1c(NC(=O)c2cccc(S(=O)(=O)N3CCCC3)c2)nc2ccccc21 | -3 | 35* | -5 | -1 | -2
Cc1ccc(S(=O)(=O)N(C)C[C@@H]2Oc3c(NS(=O)(=O)c4ccccc4)cccc3C(=O)N([C@@H](C)CO)C[C@H]2C)cc1 | / | / | / | / | -1
Cc1c(OCC(=O)N2C[C@H]3C[C@@H](C2)c2cccc(=O)n2C3)ccc2c3c(c(=O)oc12)CCC3 | 9 | 21 | / | 1 | 2
COc1ccc2c(c1)[nH]c1c(=O)n(/N=C/c3ccc(OC)c(CN4CCCC4)c3)cnc12 | 2 | 54* | / | -1 | 6
COc1ccc(S(=O)(=O)N[C@H]2CC[C@@H](CC(=O)N3CCN(c4ccccc4)CC3)O[C@@H]2CO)cc1 | / | / | / | / | 1
C[C@H](CO)N1C[C@H](C)[C@@H](CN(C)S(=O)(=O)c2cccs2)Oc2ccc(NC(=O)Cn3cnnn3)cc2CC1=O | / | / | / | / | 3
COc1cc(NS(=O)(=O)c2ccc(N/C=C(\C#N)c3nc4cc(Cl)ccc4o3)cc2)nc(OC)n1 | 5 | 53* | -2 | -11 | -2
Cc1cc(=O)oc2cc3c(cc12)OCCN3 | + | 18 | / | 1 | -2
CCCOc1ccc(C2C(=O)N(C3CCCCC3)CC(=O)N2CCC)cc1OC (stereo not drawn) | 31* | -11 | 1 | -4 | /
SMILES | FBA Mtb inh | GDH-TPI counter | Mtb hypoxia inh | FadD28 binding | Mtb BioA inh
O=C(O)c1ccc2c(c1)[C@@H]1C=CC[C@@H]1[C@H](c1ccccn1)N2 | 3 | 4 | 8 | 19* | -1
O=C(C[C@H]1CC[C@H]2[C@@H](COC[C@@H](O)CN2C(=O)Nc2cccc(Cl)c2)O1)NCC1CCCCC1 | / | / | / | / | 2
COc1cc(N2N=C(c3ccccc3)CC2c2ccccc2)c(C=O)cc1C=O (stereo not drawn) | -1 | 20 | 8 | -2 | -3
COCCCn1c(=N)c(C(=O)NC2CCCCC2)cc2c(=O)n3ccccc3nc21 | + | 12 | 1 | -1 | 0
CC1=CN2C(=NC(=O)CC2(C)C(=O)N(CC(=O)NC2CCCC2)Cc2ccc(Cl)cc2)C=C1 (stereo not drawn) | 117* | 0 | 7 | -2 | 8
CCCNC(=O)N1C[C@H](O)COC[C@@H]2O[C@H](CC(=O)N3CCC(Cc4ccccc4)CC3)CC[C@H]21 | / | / | / | / | -1
CCOc1cc(C=NNc2ncc(C)c(=O)[nH]2)ccc1O | / | / | -1 | / | /
C[C@H](CO)N1C[C@H](C)[C@H](CN(C)C(=O)Cc2ccncc2)Oc2ncc(C3=CCCC3)cc2C1=O | / | / | / | / | -3
Cc1c(C)c2c(OCC(=O)NCC(O)c3ccccc3)cc3c(c2oc1=O)CCC(C)(C)O3 (stereo not drawn) | 19 | 15 | / | -1 | 0
C=CCNc1oc(-c2ccc(OCC)cc2)nc1C#N | 129* | 18 | 2 | -1 | 0
Cc1ccc(-c2noc(C3CCCN(C(=O)c4cccc(F)c4)C3)n2)cc1 (stereo not drawn) | 1 | -10 | -1 | 1 | 0
CC(=O)OCc1nc2sc(C)c(C)c2c(=O)[nH]1 | 0 | -4 | / | -2 | 0
Cn1nc(C(C)(C)C)cc1C(=O)Nc1nc2c(s1)C(=O)CC(C)(C)C2 | 7 | 40* | 8 | 0 | -1
Cc1cc(C)n2nc(N)c(N=Nc3ccccc3)c2n1 | -10 | 19 | 84* | -4 | /
CC(C)CCn1c(=O)c2ccccc2n2c(CCl)nnc12 | 4 | 13 | 36* | -1 | /
CC(=O)c1cnc(Nc2ccccc2)s1 | -2 | 23 | 25 | -5 | 4
CCCn1nc([N+](=O)[O-])c(C(C#N)c2nc3ccccc3o2)c(Cl)c1=O (stereo not drawn) | -14 | 3 | 22 | 15* | /
Cc1noc(C)c1S(=O)(=O)N(C)C[C@@H]1OCCCC[C@H](C)Oc2ccc(NC(=O)C3CCCCC3)cc2C(=O)N([C@H](C)CO)C[C@H]1C | / | / | / | / | -2
CCN(CC)CCCN=C1NC(c2cccc(F)c2)C(C(=O)OC)=C(C)N1Cc1ccccc1 (stereo not drawn) | / | / | 17 | / | /
O=[N+]([O-])c1ccc(C2CCCCC2=NO)c([N+](=O)[O-])c1 (stereo not drawn) | / | / | 1 | / | /
Nc1nonc1-c1nc2ccccc2n1CC(=O)N/N=C/c1ccc(-c2ccccc2C(=O)O)o1 | 2 | 42* | / | -5 | /
Cc1cccc(/C=N/NC(=O)Cc2cccs2)c1 | 1 | -11 | / | -2 | 0
COC(=O)c1ccc(C=NNC(=S)NCCN2CCOCC2)cc1 | / | / | 2 | / | /
Cc1ccc2nc(-c3ccc(-c4ccccn4)s3)cn2c1 | + | 21 | 6 | -4 | -2
CCNC(=S)N/N=C/c1ccc(C#N)cc1 | -5 | 39* | / | -3 | -1
CO[C@H]1CN(C)C(=O)c2cc(NS(C)(=O)=O)ccc2OC[C@@H](C)N(Cc2nccs2)C[C@H]1C | / | / | / | / | 1
CCN(CC)c1nc(N)c2c(N)n(-c3ccccc3C)c(=S)c(C#N)c2c1C#N | 0 | 44* | 1 | 8.3* | 9
